Assay outcomes: PubChem BioAssay, The Scripps Research Institute Molecular Screening Center
Rows were chosen to be rich in hits. Some 2.4% of all compounds tested hit in one or more screens of this group.
CHRM1 agonist: human M1 muscarinic receptor agonists, primary screen, Fluo-8 calcium fluorescence, CHO-K1 cells, HTS. Muscarinic acetylcholine receptor M1 (Homo sapiens), P11229. CHO-K1 hM1, agonist mode; 0% DMSO, 100% acetylcholine EC100. activation, % at 3 µM. actives 0.33% (n = 360,000);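 active = activation above the run's mean compound activation plus 3 SD, cut at about 16% in these data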;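 also: peak over basal fluorescence ratio within a 140 s kinetic read after compound addition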
Target sequence (P11229 whole entry, looked up): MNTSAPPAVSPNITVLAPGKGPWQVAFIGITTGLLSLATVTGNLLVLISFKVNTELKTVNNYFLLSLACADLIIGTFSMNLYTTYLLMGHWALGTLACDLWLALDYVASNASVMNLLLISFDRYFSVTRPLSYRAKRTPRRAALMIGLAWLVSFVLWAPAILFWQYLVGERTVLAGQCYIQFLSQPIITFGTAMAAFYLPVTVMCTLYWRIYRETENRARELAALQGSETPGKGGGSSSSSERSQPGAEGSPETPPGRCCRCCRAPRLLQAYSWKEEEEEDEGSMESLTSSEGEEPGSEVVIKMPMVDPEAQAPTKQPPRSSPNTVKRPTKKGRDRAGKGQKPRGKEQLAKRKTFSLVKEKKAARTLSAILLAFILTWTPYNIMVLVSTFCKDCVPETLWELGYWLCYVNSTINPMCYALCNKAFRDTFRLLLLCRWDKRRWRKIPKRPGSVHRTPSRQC
CHO-K1 Ca antag: nonselective inhibitor or artifact in parental CHO-K1 cells. inhibition, % at 3 µM. actives 0.6% (n = 360,000). ATP-induced calcium, Fluo-8 fluorescence;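 active = inhibition above a per-plate cutoff, the plate's mean sample inhibition plus 3 SD, cut at about 24% in these data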
CHO-K1 Ca ag: counter-screen for M1 agonists: effect in parental CHO-K1 cells. Fluo-8 calcium fluorescence; scaled to maximal ATP response, vehicle zero. activation, % at 3 µM. actives 0.48% (n = 360,000). AID 602248, 2012; in the data active = activation above about 15%;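 also: untransfected CHO-K1 host cells lacking M1 receptor as counterscreen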
M1 PAM parental: nonselective calcium activators in parental CHO-K1 cells, primary screen, counter-screen for M1 PAM project, cell-based, Fluo-8 calcium fluorescence, full deck, 1536-well; ATP EC20; 0% at ATP EC20, 100% at ATP max; activation, % at 3 µM; actives 0.02% (n = 360,000);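 active = activation above the run cutoff, the mean activation of all test compounds plus 3 SD, cut at about 40% in these data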;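 also: peak over basal fluorescence ratio in a 140 s read after ATP addition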
CHRM1 PAM: human M1 muscarinic receptor positive allosteric modulators, primary screen, CHO-K1 cells, Fluo-8 calcium fluorescence, 1536-well; CHO-K1 hM1, ACh EC20; 0% = ACh EC20, 100% = maximal ACh; actives 0.088% (n = 360,000); activation, % at 3 µM; in the data active = activation above about 19%, passing the limit was not always enough
M1 antag: human M1 muscarinic receptor antagonists, primary screen, CHO-K1 cells, Fluo-8 calcium fluorescence, 1536-well; Muscarinic acetylcholine receptor M1 (Homo sapiens), P11229; CHO-K1 hM1, ACh EC80 antagonist; inhibition, % at 3 µM; actives 1.3% (n = 360,000); AID 588852, 2011;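 active = percent inhibition above its own plate's cutoff, namely the mean of that plate's compound wells plus 3 SD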;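 also: peak over basal fluorescence ratio during 140 s after agonist addition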
Numbers stand for hits; i = inactive.

SMILES | CHRM1 agonist | CHO-K1 Ca antag | CHO-K1 Ca ag | M1 PAM parental | CHRM1 PAM | M1 antag
COc1ccc(C2=CSC3=NCCN23)cc1OC | i | i | i | i | i | i
Cc1ccc(C(=O)OCC(=O)NCc2ccc(Cl)cc2Cl)o1 | i | i | i | i | i | i
Nc1ccc2c3c(cccc13)C(=O)N(c1ccccc1)C2=O | 121 | 26 | 50 | i | i | 52
Cc1csc(=O)n1CCC(=O)OCC(=O)Nc1ccc(Cl)cn1 | i | i | i | i | i | i
CC(NC(=O)CNC(=O)c1ccccc1Br)c1cccs1 (stereo unspecified) | i | i | i | i | i | i
CCc1nc2ccc(C(=O)Nc3cccc(OC)c3)cn2c1N(C)CCCc1ccccc1 | i | i | i | i | i | i
CCOC(=O)c1nn(-c2ccccc2)c(=O)cc1OCC(=O)Nc1ccccc1OCC | i | i | i | i | i | i
CN(CC(=O)Nc1cccc(F)c1)C(=O)Cc1n[nH]c(=O)c2ccccc12 | i | i | i | i | i | 41
COc1ccc(NC(=S)N(CCCN2CCCCCC2)Cc2cccs2)cc1 | i | i | i | i | i | i
Cc1ccccc1NC(=O)CSc1nnc(CNC(=O)c2ccco2)n1C | i | i | i | i | i | i
Cc1cc(OCC(=O)OCC(=O)NC2CCS(=O)(=O)C2)ccc1Cl (stereo unspecified) | i | i | i | i | i | i
CN1C[C@@H]2C[C@@H](C3=Cc4cc(Cl)ccc4OC3)N3CCC[C@@]23C1=O | i | i | i | i | i | i
CCOC(=O)C1CCCN(C(=O)Nc2c(-c3ccccc3)noc2C)C1 (stereo unspecified) | 31 | i | i | i | i | i
CCC1CCCCN1C(=O)CCCOc1ccccc1 (stereo unspecified) | i | i | i | i | i | i
OC(Cc1cccc(Br)c1)c1ncc(-c2ccccc2C(F)(F)F)[nH]1 (stereo unspecified) | i | i | i | i | i | i
O=S(=O)(c1ccccc1)N1CCN(S(=O)(=O)c2ccccc2)C1 | i | i | i | i | i | i
COc1ccc(CNC(=O)c2cccc3c(-c4cccc(C(N)=O)c4)coc23)cc1OC | i | 26 | i | i | i | 39
COc1ccc(C(=O)NCCNc2ncc(C(F)(F)F)cc2Cl)cc1[N+](=O)[O-] | i | i | i | i | i | i
CCOC(=O)c1sc2nc(NC(=O)C3CC3)sc2c1C | i | i | i | i | i | i
COc1ccc(C(=O)C2CCCN(Cc3ccc(C#CCCO)cc3)C2)cc1F (stereo unspecified) | i | i | i | i | i | 57.6
CCOC1=C2[C@H](c3ccccc3)N(S(=O)(=O)c3ccc(C)cc3)C(C(C)(C)C)[C@H]2n2c(=O)n(-c3ccccc3)c(=O)n2C1 (stereo partly specified) | i | i | i | i | i | i
C=CCC1(CC=C)CCCN1C(=O)c1cc(COc2ccc(C)nc2)on1 | i | 49 | 16 | i | i | 55
Cc1ccc(N2C(=O)CSC2c2c(F)cccc2Cl)cc1 (stereo unspecified) | i | i | i | i | i | 98.5
COc1ccc(C(=O)CCc2ccccc2)c(O)c1 | i | 29.2 | i | i | i | i
CC(C)N1CCC(=O)NC1=O | i | i | i | i | i | i
SMILES | CHRM1 agonist | CHO-K1 Ca antag | CHO-K1 Ca ag | M1 PAM parental | CHRM1 PAM | M1 antag
COc1cccc(CN(C)C(=O)c2cc(COc3ccc(-n4cncn4)cc3)on2)c1 | i | i | 15.8 | i | i | i
CCN1CCc2c(sc(NC(=O)Cc3ccccc3)c2C(N)=O)C1 | i | i | i | i | i | i
COc1cccc(NC(=O)Cn2c3ccc(F)cc3c3nc4n(c(=O)c32)CCCS4)c1 | i | i | i | i | i | i
COc1ccccc1NC(=O)CSc1nnc(CC(=O)Nc2ccccc2F)n1C | i | i | i | i | i | i
COC(=O)/C=C1\SC(=NC(=O)c2ccc(-c3ccccc3)cc2)NC1=O | i | i | i | i | i | i
CCn1c(=O)n(CCc2ccccc2)c(=O)c2c3c(sc21)CCCC3 | i | i | i | i | i | i
CN1/C(=C\C(=O)COC(=O)c2ccccc2O)C(C)(C)c2ccccc21 | i | i | 17 | i | i | i
CC(=O)Nc1ccc(NC(=O)Cn2c(=O)n(-c3ccccc3)c(=O)c3oc4ccccc4c32)cc1 | i | i | 15 | i | i | i
CCn1c(SCC(=O)N2CCC(C)CC2)nc2c1c(=O)n(C)c(=O)n2C | i | i | i | i | 28 | i
COc1cccc(-c2nc(CS(=O)(=O)CC(=O)NCCCc3ccccc3)c(C)o2)c1 | i | i | i | i | i | 40.1
Cc1ccccc1C(=O)Nc1nnc([C@@H]2C[C@H](O)[C@@H](CO)O2)s1 | i | i | i | i | i | i
O=C(COC(=O)CNC(=O)c1ccccc1F)NC12CC3CC(CC(C3)C1)C2 | i | i | i | i | i | i
CC(C)Oc1ccc(C2C(C#N)=C(N)Oc3c2oc(CO)cc3=O)cc1 (stereo unspecified) | i | i | 15.3 | i | i | i
COc1ccc(NS(=O)(=O)c2ccc(C(=O)N3CCC(C)CC3)cc2)cc1 | 36 | i | 31 | i | i | i
O=C(c1cc(C2CC2)nn1-c1ccccc1)N1CCN(c2ccccn2)CC1 | i | i | i | i | i | 30
CCCCOc1ccc(C(=O)OC2CC(C)N(C)CC2C)cc1 (stereo unspecified) | i | i | i | i | i | 44
CCC(=O)NCCc1nc2cc(NC(=O)c3ccccc3Cl)ccc2n1C | i | i | i | i | 30 | i
O=S(=O)(c1ccc(Cl)cc1)N1CCC(O)(CN2CCN(Cc3ccccc3)CC2)CC1 | i | i | i | i | i | i
Cc1nc2nc(SCC(=O)NCCCN3CCCCCC3)nn2c(C)c1Cc1ccccc1 | i | i | i | i | i | 77
O=C(Cn1[nH]c(=O)c2ccccc2c1=O)N1CCN(S(=O)(=O)c2ccc(Cl)cc2)CC1 | i | i | i | i | i | i
O=C(Nc1ccccc1)Nc1nnc([C@H]2C[C@H](O)[C@@H](CO)O2)s1 | i | 26 | i | i | i | i
COc1cc(C2C(C(=O)c3cc4ccccc4o3)=C(O)C(=O)N2CCN2CCOCC2)ccc1OCCC(C)C (stereo unspecified) | i | i | i | i | i | i
O=C(Nc1ccccc1-c1ccccc1)NC1CCN(CC(=O)N2CCOCC2)CC1 | i | i | i | i | i | 35
O=C(NCC(=O)N1CCN(Cc2ccc3c(c2)OCO3)CC1)c1ccccc1F | i | i | i | i | i | i
CN(C)C(CNC(=O)c1ccc(S(=O)(=O)Nc2ccccc2)cc1)c1ccco1 (stereo unspecified) | i | i | i | i | i | 27
